Assay in all cases: NCI-60 one-dose screen, 48 h (100 = growth as untreated, 0 = no growth, -100 = all killed)
Conditions in all cases: 10 µM unless noted

Assay [1] has as its system RPMI-8226 leukemia.
The subject of assay [2] is OVCAR-8 ovarian.
Assay [3] relates to OVCAR-5 ovarian.
Assay [4] deals with OVCAR-4 ovarian.
Assay [5] concerns SK-OV-3 ovarian.
The test system of assay [6] is IGROV1 ovarian.
Assay [7] relates to OVCAR-3 ovarian.
The test system of assay [8] is HS 578T breast.
The subject of assay [9] is NCI/ADR-RES ovarian.

The structures appear in SMILES notation. This is part of a sample that, as a whole, favours compounds with a hit. Of some 83,000 tested, about 20% had one in any assay.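 48-hour exposure, single concentration, 96-well plates; percent growth endpoint where 0 means no net growth. Active: below 10.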 Unmarked numbers belong to inactive results. Calls of active or inactive are those of the source.

As for `Cc1ccc2ccccc2c1C[n+]1ccccc1`, the growth in assay [1] is 80.9%; in assay [2] it was 91.7%; in assay [3] it was 116%; in assay [4], 91.5%; in assay [5], 100%; in [6], 101%. Further, the growth was 102% in assay [7], 95.1% in assay [8] and 104% in [9].

Regarding `O=S(=O)(NCCNc1nccc(-c2c(-c3ccc(F)cc3)nc3sccn23)n1)c1ccc(F)cc1`, the growth is 74.7% in assay [1]; 68.2% in assay [2]; 102% in assay [3]; 81.4% in [4]; 92.7% in assay [5]; 61.8% in [6]. Further, the growth in assay [7] was 90.1%; in assay [8] it was 93.8%; in assay [9] it was 81.2%.

Consider `C=C(C)[C@@H]1C[C@@H]2Cc3cc(F)ccc3N1O2`, for which the growth in assay [1] is 65.2%; in [2] it was 97.1%; in [3] it was 93.8%; in assay [4], 101%; in [5] it was 104%; in assay [6], 108%. In addition, the growth in assay [7] was 112%; in assay [8], 99%; in assay [9], 99.6%.

As to `Oc1ccc(Cl)cc1-c1cc(-c2ccc(F)cc2)n[nH]1`, the growth in assay [1] was 28.2%; in assay [2] it was 73.4%; in assay [3], 83.6%; in [4], 25.3%; in [5], 74.8%; in assay [6], 40%. Besides, the growth is 49.8% in assay [7], 65.4% in assay [8] and 66.4% in assay [9].

As to `CC1=C(C#N)C(=O)NC(C)C1` (stereo not given), the growth was 105% in assay [1]; 102% in assay [2]; 95.5% in assay [3]; 110% in assay [4]; 103% in assay [5]; 105% in assay [6]. Moreover, the growth was 103% in [7], 97.2% in [8] and 102% in assay [9].

In the case of `Cc1cc(N)n(S(=O)(=O)c2oc(-c3ccccc3)nc2C#N)n1`, the growth in assay [1] is 75.9%; in assay [2], 89.4%; in [3], 109%; in [4], 106%; in [5], 91.8%; in assay [6], 97.9%. Moreover, the figures for the growth in [7], in [8] and in assay [9] were 89.9%, 116% and 100%, respectively.

As for `COc1ccc(Nc2nn3c(C)cc(C)nc3c2C(=O)Nc2ccc(C)cc2)c(OC)c1`, the growth was 102% in assay [1]; 100% in [2]; 82.9% in assay [3]; 102% in assay [4]; 87.7% in [5]; 97.1% in assay [6]. Further, the growth in assay [7], in [8] and in assay [9] was 105% in each case.

Regarding `COc1ccc(C2=C(c3cc(OC)c(OC)c(OC)c3)C(=O)CC2)cc1`, the growth in [1] is 14.1%; in [2], 22.8%; in assay [3], 33.1%; in assay [4], 49%; in [5], 7.01% (active); in assay [6] it was 27.9%. For the same compound, the growth in assay [7] is -65.4% (active); in [8] it was 6.1% (active); in assay [9], -49.4% (active).

Take `O=C(c1c[nH]c(=O)c(-c2ccccc2)c1)c1ccccc1O`: the growth is 95.2% in [1]; 85.6% in assay [2]; 88.5% in assay [3]; 95.8% in assay [4]; 83.6% in assay [5]; 82.7% in [6]. Besides, the growth is 98.4% in [7], 80% in [8] and 82.4% in [9].

As for `O=C(Nc1cccc(-n2cc(-c3ccncc3)c(-c3ccc(Cl)c(O)c3)n2)c1)c1ccc(N2CCOCC2)c(C(F)(F)F)c1`, the growth in assay [1] was 5.19% (active); in assay [2], 37%; in assay [3], 116%; in [4] it was 108%; in assay [5] it was 74.2%; in [6] it was 96.8%. The growth is 56% in [7], 15.5% in [8] and 43.9% in assay [9].

Consider `CC(C)NCCCNC1=C(Cl)C(=O)c2ccccc2C1=O`, for which the growth in [1] was 68.4%; in [2], 56.9%; in [3], 138%; in assay [4], 84.1%; in [5], 107%; in assay [6], -51.3% (active). The growth in assay [7] was 40.8%; in assay [8] it was 27.7%; in [9], 90.5%.

For the compound `COc1ccc(-c2[nH]nc(N)c2-c2cc(OC)c3c(c2)OCO3)cc1`, the growth in assay [1] is 81.3%; in assay [2] it was 77.2%; in assay [3] it was 70%; in assay [4], 89.3%; in [5], 76.7%; in assay [6], 73.9%. For the same compound, the growth in assay [7] was 64.9%; in assay [8], 40.4%; in [9] it was 8.74% (active).

Take `COc1ccc(Nc2[nH]n3c(=O)cc(C)nc3c2C(N)=O)c(OC)c1`: the growth is 102% in [1]; 97.4% in assay [2]; 113% in assay [3]; 99.2% in assay [4]; 88.3% in assay [5]; 107% in assay [6]. In addition, the growth is 106% in assay [7], 99.2% in assay [8] and 103% in assay [9].

As to `Fc1ccc(CNCCNc2ncnc3c2cnn3-c2ccccc2)cc1`, the growth was 84.6% in assay [1]; 88% in assay [2]; 98.6% in assay [3]; 97.4% in [4]; 94.6% in assay [5]; 94.2% in [6]. Also, the growth was 109% in assay [7], 92.1% in assay [8] and 95.8% in [9].

With `CN(C)c1oc(C2OC2c2ccccc2)nc1C#N` (stereo not given), the growth in [1] is 98.3%; in assay [2], 85.4%; in [3], 89.6%; in [4] it was 109%; in assay [5] it was 79.2%; in assay [6], 90.6%. Also, the growth in assay [7] was 105%; in [8], 90.1%; in assay [9], 100%.
